# RORgamma inh = qHTS for inhibitors of ROR gamma transcriptional activity; Potency, µM (titrated, usually from 53.6 µM), for inactives: top-dose activity change, negative = inhibition, hits mostly inhibitors; AID 2551, 2010; 310,000 compounds, 5.4% hits; Drosophila S2 Gal4-RORgamma UAS-luciferase reporter, 20 h; Nuclear receptor ROR-gamma (Mus musculus), P51450; note: % is set by controls: 0 for no effect and ±100 for the full control effect; nearly all actives have a fitted effect of over 60% in size
# Target sequence (P51450 whole entry, looked up, the tested form may be a part): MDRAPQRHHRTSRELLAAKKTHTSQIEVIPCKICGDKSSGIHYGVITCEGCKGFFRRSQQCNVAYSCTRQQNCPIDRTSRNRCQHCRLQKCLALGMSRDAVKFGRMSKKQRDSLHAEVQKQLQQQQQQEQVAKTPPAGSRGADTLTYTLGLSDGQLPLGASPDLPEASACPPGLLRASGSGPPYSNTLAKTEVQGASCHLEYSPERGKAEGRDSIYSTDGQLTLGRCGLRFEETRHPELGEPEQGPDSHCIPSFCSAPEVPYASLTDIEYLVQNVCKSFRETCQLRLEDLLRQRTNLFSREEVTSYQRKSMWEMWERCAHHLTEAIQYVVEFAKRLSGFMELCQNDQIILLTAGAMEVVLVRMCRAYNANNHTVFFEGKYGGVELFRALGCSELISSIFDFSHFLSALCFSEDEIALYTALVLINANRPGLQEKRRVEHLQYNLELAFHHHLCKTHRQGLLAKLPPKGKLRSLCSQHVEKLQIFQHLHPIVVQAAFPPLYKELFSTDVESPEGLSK
#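 ROR gamma transcriptional activity was tracked as Gal4-UAS luciferase output in stably transfected Drosophila Schneider cells, with compound added 1 hr before 700 uM copper sulfate induction and a 20 hr ambient-temperature incubation.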
# ATXN viability = Viability Counterscreen for Primary qHTS for Inhibitors of ATXN expression | 400,000 compounds, 0.49% hits | AID 651635, 2014 | S2 cells (HEK-293 line with an ATXN2-luciferase reporter) viability, CellTiter-Fluor protease fluorescence, 24 h | Potency, µM (doses to about 56.7 µM), usual class: cytotoxic; note: nearly all actives have a fitted effect of over 40% in size
# VP16 counter = VP16 counterscreen qHTS for inhibitors of ROR gamma transcriptional activity. 310,000 compounds, 3.5% hits. Potency, µM (titrated, usually from 53.6 µM), for the others: top-dose activity, negative = inhibition, hits mostly inhibitors. Drosophila S2 Gal4-VP16 UAS-luciferase, luminescence, 20 h;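 note: Gal4-VP16 expression switched on by copper sulfate through the metallothionein promoter; % is set by controls: 0 for no effect and ±100 for the full control effect; nearly all actives have a fitted effect of over 50% in size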
# ATXN2 expr inh = Primary qHTS for Inhibitors of ATXN expression. HEK-293 ATXN2-luciferase reporter, luminescence, 24 h. Potency, µM (titrated, usually from 57 µM), inactives show at the top dose activity change, negative = inhibition, hits mostly inhibitors. 360,000 compounds, 0.72% hits; note: % is set by controls: 0 for no effect and ±100 for the full control effect; nearly all actives have a fitted effect of over 55% in size
#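 qHTS (up to 57 uM final) was run with 24 h compound exposure of reporter cells at 37 °C. Each well was multiplexed: SteadyGlo luminescence measured ATXN2-luciferase expression after a fluorogenic Gly-Phe-AFC viability readout (25 uM final).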
# HepG2 tox-1 = qHTS for Inhibitors of TGF-b: Cytotox Counterscreen. HepG2 CAGA-GFP viability, ATP luminescence, 18 h. Potency, µM (titrated, usually from 46.1 µM), for inactives: at the highest dose activity change, negative = cytotoxicity, hits mostly cytotoxic. 410,000 compounds, 0.76% hits. AID 588856, 2011
#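 HepG2 CAGA-GFP cells (1000/well, DMEM with 1% FBS) received compound, then TGF-beta at 500 pg/mL final, and were incubated 18 hours at 37 degrees C. Viability was read by CellTiter-Glo luminescence. Media-only wells were set as complete cell-killing and DMSO as no toxicity.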
# TGFb inhibitor = qHTS for Inhibitors of TGF-b; Potency, µM (top dose mostly 46.1 µM), without a hit: at the highest dose activity, negative = inhibition, actives largely listed as inhibitors; AID 588855, 2011; 410,000 compounds, 1.2% hits; HepG2 CAGA-GFP TGF-b/SMAD3 reporter, GFP fluorescence, 18 h; TGF-beta stimulated, 500 pg/mL final; note: % is set by controls: 0 for no effect and ±100 for the full control effect; nearly all actives have a fitted effect of over 65% in size
#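 HEPG2 CAGA-GFP cells (1000/well, DMEM with 1% FBS) were pre-incubated 2 h at 37 degrees C, given compound by pin tool, then stimulated with TGF-beta at 500 pg/mL final for 18 h before per-cell GFP fluorescence imaging.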
# TGFb confirm = qHTS for Inhibitors of TGF-b: Confirmation of Cherry Picks. shares compounds with TGFb inhibitor. HepG2 CAGA-GFP TGF-b reporter, GFP fluorescence, 18 h; cells stimulated with TGF-beta, 500 pg/mL. Potency, µM (doses to about 46.1 µM), for inactives: at the top dose activity, negative = inhibition, most hits filed as inhibitors. 1,600 compounds, 63% hits. AID 720534, 2013; note: % is set by controls: 0 for no effect and ±100 for the full control effect; nearly all actives have a fitted effect of over 65% in size
# HepG2 tox-2 = qHTS for Inhibitors of TGF-b: Cytotox Counterscreen for Cherry Picks; shares compounds with TGFb inhibitor; HepG2 CAGA-GFP viability, ATP luminescence, 18 h; cells stimulated with TGF-beta, 500 pg/mL; Potency, µM (doses to about 46.1 µM), inactives show at the highest dose activity, negative = cytotoxicity, most hits filed as inhibitors; 1,600 compounds, 27% hits; note: % is set by controls: 0 for no effect and ±100 for the full control effect; nearly all actives have a fitted effect of over 70% in size
# TGFb CCL64 inh = qHTS for Inhibitors of TGF-b: CCL64 Cells Orthogonal Assay for Cherry Picks; shares compounds with TGFb inhibitor; CCL64 CAGA-GFP reporter, TGF-b stimulated, GFP fluorescence, 18 h; Potency, µM (series often up to 46.1 µM), for inactives: at the highest dose activity, negative = inhibition, most hits filed as inhibitors; 1,600 compounds, 41% hits; AID 720536, 2013; note: nearly all actives have a fitted effect of over 65% in size
# TGFb COP inh = qHTS for Inhibitors of TGF-b: Hit Validation in HepG2 Cells using COP promoter | HepG2 COP-GFP TGF-b reporter, GFP fluorescence, 18 h; cells stimulated by added recombinant TGF-beta | 1,600 compounds, 3% hits | Potency, µM (titrated, usually from 46.1 µM), for the others: at the highest dose activity, negative = inhibition, hits mostly inhibitors | shares compounds with TGFb inhibitor; note: nearly all actives have a fitted effect of over 70% in size
# * hit, by the source's call; i = inactive; ? = inconclusive; nt = no result shown; [ ] = another dose, or the depositor's remark. Only some compounds are listed: those with a hit (about 6.3% of all), similar ones and a draw of the others. Calls come from the whole dose curve; as a rule, active = well fitted curve in the direction sought with a large enough effect; inconclusive = small, poorly fitted or top-dose-only effect, or another doubt; inactive = no such curve, though single readings can be large; an effect the other way counts as inactive or inconclusive. Potency is the fitted concentration of half-maximal effect.
SMILES,RORgamma inh,ATXN viability,VP16 counter,ATXN2 expr inh,HepG2 tox-1,TGFb inhibitor,TGFb confirm,HepG2 tox-2,TGFb CCL64 inh,TGFb COP inh
CSc1ccc(/C=N\Nc2nncn2N)cc1,-38.0%,?,?,nt,-144.0%,?,nt,nt,nt,nt
O=C(Oc1ccccc1)N1CCC2(CC1)CCN(c1ccccc1)CC2,44.9%,nt,-17.8%,nt,nt,nt,nt,nt,nt,nt
COc1cccc(-c2cnc(C(O)c3c(C)cc(C)cc3C)[nH]2)c1 (configuration not stated),nt,i,nt,-8.9%,0.6%,7.1%,nt,nt,nt,nt
CC1(C)CC(=O)C=C(NC2=CC3OC(c4ccccc4)OCC3OC2=O)C1 (configuration not stated),?,?,11.2µM*,-2.9%,-37.6%,8.91µM*,23.1µM*,16.4µM*,6.51µM*,24.3%
C[C@@H]1CN(S(=O)C(C)(C)C)[C@@H](CCO)/C1=C\c1ccccc1 (some centres not stated),nt,i,nt,5.5%,2.0%,3.9%,nt,nt,nt,nt
COc1ncc2nc(C)c(=O)n(C3CC3)c2n1,-5.4%,nt,5.6%,nt,nt,nt,nt,nt,nt,nt
CC(OC(=O)Cc1ccc(F)cc1)C(=O)NCc1ccc2c(c1)OCO2 (configuration not stated),nt,i,nt,-2.5%,-4.5%,?,-28.2%,2.2%,7.8%,5.6%
COC(=O)c1ccccc1NC1=C/C(=N\S(=O)(=O)c2cccs2)c2ccccc2C1=O,27.0%,7.08µM*,?,3.98µM*,-23.4%,?,7.31µM*,14.6µM*,3.26µM*,16.4µM*
CC(=O)c1ccc(-c2cnc3c(NC=O)cc(-c4ccc(C(=O)N5CCOCC5)cc4)cn23)cc1,nt,i,nt,-25.9%,-5.0%,?,?,?,?,56.6%
Nc1cc(N)nc(SCC(=O)Nc2ccc3c(c2)OCO3)n1,-2.5%,i,2.3%,-5.5%,-26.7%,-1.4%,nt,nt,nt,nt
CNC(=O)c1ccc2cc(C3(O)CCn4cncc43)ccc2c1 (configuration not stated),nt,nt,nt,12.9%,nt,nt,nt,nt,nt,nt
O=C(NC(=S)Nc1nc(-c2ccccc2)cs1)c1cccs1,-0.7%,?,-9.4%,-17.7%,29.0%,-10.6%,nt,nt,nt,nt
O=S(=O)(Nc1cc(Cl)ccc1-n1cncn1)c1cc(Br)ccc1Br,nt,?,nt,?,-42.1%,10µM*,20.6µM*,?,20.6µM*,41.3%
CCCCN(CC)C(=O)c1ccc(Cl)c(Cl)c1,19.3%,i,5.9%,3.1%,-10.0%,-6.9%,nt,nt,nt,nt
O=C(O)c1ccccc1SCc1cn2ccccc2n1,-5.1%,i,-8.6%,1.4%,-33.3%,3.2%,nt,nt,nt,nt
CN(CCO)C(=O)c1cn(C2CCN(Cc3cccc(C(F)(F)F)c3)CC2)nn1,nt,i,nt,nt,nt,nt,nt,nt,nt,nt
COc1ccc(C(=O)/C=C/C(=O)N(Cc2ccc(F)cc2)C(C(=O)NC2CCCCC2)c2ccncc2)c(O)c1 (configuration not stated),-3.4%[10 µM],?,2.1%,-28.9%,1.7%,10µM*,?,-18.2%,13µM*,35.1%
CC(=O)Nc1cccc(-c2cc(NC=O)c3ncc(-c4cccc(C(C)=O)c4)n3c2)c1,nt,i,nt,-26.7%,23.3%,2.82µM*,6.51µM*,?,?,30.3%
CCC1(C2CCN(Cc3cccc(Cl)c3)CC2)NC(=O)N(CC2COc3ccccc3O2)C1=O (configuration not stated),nt,i,nt,nt,nt,nt,nt,nt,nt,nt
CCc1ccc(NS(=O)(=O)c2c(-c3ccccc3)csc2C(=O)OC)cc1,nt,?,nt,-28.8%,-41.5%,?,nt,nt,nt,nt
OCC1OC(n2cnc3c(NCc4ccco4)ncnc32)C(O)C1O (configuration not stated),0.2%,?,-6.8%,?,-88.2%,5.01µM*,5.8µM*,18.4µM*,11.6µM*,32.9%
Cc1noc(C)c1COc1ccccc1C(=O)N(C)Cc1ccc(C(C)(C)C)cc1,nt,i,nt,nt,-26.5%,11.2µM*,16.4µM*,?,?,43.9%
O=C(NCc1ccccc1)C1=C[C@H](c2ccc(C(F)(F)F)cc2)C[C@H](OCc2ccc(CO)cc2)O1,?,?,13.5%,-15.3%,-27.6%,?,?,-13.7%,?,8.5%
Cc1ccc(Cc2c(-c3ccc(Cl)cc3)nc3cc(C)ccn23)cc1,nt,?,nt,0.8%,-3.8%,6.3%,nt,nt,nt,nt
COc1ccccc1NS(=O)(=O)c1cc(NC(=O)Nc2ccccc2)ccc1N1CCCCC1,?,i,-4.2%,9.8%,-4.7%,11.2µM*,7.31µM*,-16.8%,?,-1.7%
O=C(Nc1ccccc1)Nc1ncc([N+](=O)[O-])s1,?,22.4µM*,?,?,-22.9%,3.16µM*,13µM*,?,18.4µM*,87.3%
COc1ccc(NC(=O)COc2ccccc2C(=O)Nc2ccccc2)cc1,nt,nt,nt,nt,-10.1%,17.3%,nt,nt,nt,nt
CN(C(=S)NC(=O)c1ccccc1Br)C1CCCCC1,0.891µM*,i,3.16µM*,-12.6%,-23.0%,?,-19.8%,-13.5%,8.6%,1.5%
O=C(Nc1ccc(N2CCCCC2)c(S(=O)(=O)Nc2ccccc2Cl)c1)c1cccnc1,nt,i,nt,0.0%,-7.5%,12.6µM*,?,?,?,61.6%

# Compound activity: PubChem BioAssay, National Center for Advancing Translational Sciences (NCATS)
